Common to all, as to assay: DAPPL (digital affinity profiling via proximity ligation, sequencing); 10 mM Tris-HCl pH 7.5, 50 mM NaCl, 1 mM DTT, 4% glycerol, room temperature, 30 min; GST-TFs on glutathione beads, 16-mer random dsDNA library, 0.1% formaldehyde crosslink after washing; high values mean tight binding
The target in one test is T1, FEV (Homo sapiens, UniProt Q99581 1-238).
T1 sequence: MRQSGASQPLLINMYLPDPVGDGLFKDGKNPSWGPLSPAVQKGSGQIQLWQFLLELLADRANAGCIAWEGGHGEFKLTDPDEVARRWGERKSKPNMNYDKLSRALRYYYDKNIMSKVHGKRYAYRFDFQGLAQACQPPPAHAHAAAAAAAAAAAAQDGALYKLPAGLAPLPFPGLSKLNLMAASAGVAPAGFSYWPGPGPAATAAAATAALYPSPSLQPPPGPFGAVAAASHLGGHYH
The settings on record: protein: recombinant; tags: N-terminal GST; dsDNA, one strand shown. The procedure, abridged: (§1)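 A tag-only sample was pooled with DNA-barcoded human transcription factors that had been expressed in yeast as GST fusions and captured on glutathione beads. The pools were incubated for 30 min at room temperature with 200 nmole of a random double-stranded 16-mer DNA library in Tris/NaCl/DTT/glycerol buffer, then washed, crosslinked with 0.1% formaldehyde, proximity-ligated (BsaI/T4 ligase, 1 h, 37 °C), PCR-amplified and sequenced on an Illumina NextSeq500. Binding signal is each hexamer's read frequency for a factor divided by its frequency for the tag-only sample.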

Another test concerns the target ETV5 (Homo sapiens, UniProt P41161 1-510). To be noted: protein: recombinant; tags: N-terminal GST; dsDNA, one strand shown. An outline of the steps: as §1
The next test deals with HSF1 (Homo sapiens, UniProt Q00613 1-529). The settings on record: protein: recombinant; tags: N-terminal GST; chain copies: 3; dsDNA, one strand shown. The procedure, abridged: as §1
Sequence of HSF1 (Q00613 whole entry): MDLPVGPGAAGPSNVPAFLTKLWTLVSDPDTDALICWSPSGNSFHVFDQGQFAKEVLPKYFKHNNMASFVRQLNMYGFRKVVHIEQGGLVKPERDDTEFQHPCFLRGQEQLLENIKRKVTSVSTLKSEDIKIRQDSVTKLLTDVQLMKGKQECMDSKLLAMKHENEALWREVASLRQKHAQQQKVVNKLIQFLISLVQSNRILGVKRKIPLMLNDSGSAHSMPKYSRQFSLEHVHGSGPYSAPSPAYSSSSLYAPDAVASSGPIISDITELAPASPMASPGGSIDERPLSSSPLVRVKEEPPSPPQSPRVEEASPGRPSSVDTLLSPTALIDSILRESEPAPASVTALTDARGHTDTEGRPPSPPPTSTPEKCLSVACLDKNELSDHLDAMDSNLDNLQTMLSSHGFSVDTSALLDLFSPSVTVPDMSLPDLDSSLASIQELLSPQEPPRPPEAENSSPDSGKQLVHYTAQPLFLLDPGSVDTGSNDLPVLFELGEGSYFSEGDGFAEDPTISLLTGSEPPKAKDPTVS
Another test addresses T2, SPIC (Homo sapiens, UniProt Q8N5J4 1-248).
T2 sequence: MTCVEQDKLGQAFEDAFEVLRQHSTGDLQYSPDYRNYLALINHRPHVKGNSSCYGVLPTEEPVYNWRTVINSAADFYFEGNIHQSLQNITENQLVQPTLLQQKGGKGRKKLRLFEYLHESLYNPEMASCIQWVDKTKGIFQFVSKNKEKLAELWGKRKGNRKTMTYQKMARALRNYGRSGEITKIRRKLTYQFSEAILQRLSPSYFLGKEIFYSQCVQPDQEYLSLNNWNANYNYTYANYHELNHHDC
To be noted: protein: recombinant; tags: N-terminal GST; dsDNA, one strand shown. An outline of the steps:
as §1

Another test concerns the target ELF4 (Homo sapiens, UniProt Q99607 1-663). To be noted: protein: recombinant; tags: N-terminal GST; dsDNA, one strand shown. The procedure, abridged:
as §1

The target of a further test is T3, ELK4 (Homo sapiens, UniProt P28324-2 1-405).
T3 sequence: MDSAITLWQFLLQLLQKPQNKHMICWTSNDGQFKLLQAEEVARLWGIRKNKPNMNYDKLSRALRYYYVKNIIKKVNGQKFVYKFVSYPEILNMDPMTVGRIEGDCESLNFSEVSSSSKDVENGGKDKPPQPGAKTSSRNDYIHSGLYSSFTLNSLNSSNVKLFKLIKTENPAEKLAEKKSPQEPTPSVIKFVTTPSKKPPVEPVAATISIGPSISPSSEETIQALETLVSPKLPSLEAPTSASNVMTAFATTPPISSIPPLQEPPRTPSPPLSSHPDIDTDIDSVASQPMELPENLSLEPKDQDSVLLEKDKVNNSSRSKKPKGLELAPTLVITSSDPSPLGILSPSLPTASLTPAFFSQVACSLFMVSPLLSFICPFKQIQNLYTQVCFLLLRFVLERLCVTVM
To be noted: protein: recombinant; tags: N-terminal GST; dsDNA, one strand shown. The procedure, abridged: as §1

A further test concerns the target T4, ETV2 (Homo sapiens, UniProt O00321 1-342).
T4 sequence: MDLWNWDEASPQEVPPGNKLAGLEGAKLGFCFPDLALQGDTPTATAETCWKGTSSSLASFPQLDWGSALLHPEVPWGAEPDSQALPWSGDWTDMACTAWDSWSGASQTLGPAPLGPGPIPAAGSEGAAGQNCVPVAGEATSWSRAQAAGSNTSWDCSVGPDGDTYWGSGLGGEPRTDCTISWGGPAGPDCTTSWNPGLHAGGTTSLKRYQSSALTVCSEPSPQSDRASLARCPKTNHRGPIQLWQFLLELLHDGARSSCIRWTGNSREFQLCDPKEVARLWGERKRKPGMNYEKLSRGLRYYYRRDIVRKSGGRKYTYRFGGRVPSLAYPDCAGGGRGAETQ
The settings on record: protein: recombinant; tags: N-terminal GST; dsDNA, one strand shown. The procedure, abridged:
as §1

The target in another test is T5, ELF3 (Homo sapiens, UniProt P78545 1-371).
T5 sequence: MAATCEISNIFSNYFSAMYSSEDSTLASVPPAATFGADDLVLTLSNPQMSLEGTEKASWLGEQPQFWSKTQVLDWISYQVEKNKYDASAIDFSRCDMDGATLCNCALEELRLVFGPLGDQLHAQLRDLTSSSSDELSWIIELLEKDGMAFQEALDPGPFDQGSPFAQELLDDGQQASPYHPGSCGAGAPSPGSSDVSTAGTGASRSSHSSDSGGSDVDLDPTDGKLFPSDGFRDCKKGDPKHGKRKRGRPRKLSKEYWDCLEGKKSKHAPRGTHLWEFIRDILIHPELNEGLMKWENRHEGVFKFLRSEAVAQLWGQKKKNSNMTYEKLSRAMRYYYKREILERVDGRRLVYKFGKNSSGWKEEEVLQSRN
The settings on record: protein: recombinant; tags: N-terminal GST; dsDNA, one strand shown. The procedure, abridged: as §1

In a further test the target is CRX (Homo sapiens, UniProt O43186 1-299). The settings on record: protein: recombinant; tags: N-terminal GST; dsDNA, one strand shown. The procedure, abridged: as §1
Sequence of CRX (O43186 whole entry): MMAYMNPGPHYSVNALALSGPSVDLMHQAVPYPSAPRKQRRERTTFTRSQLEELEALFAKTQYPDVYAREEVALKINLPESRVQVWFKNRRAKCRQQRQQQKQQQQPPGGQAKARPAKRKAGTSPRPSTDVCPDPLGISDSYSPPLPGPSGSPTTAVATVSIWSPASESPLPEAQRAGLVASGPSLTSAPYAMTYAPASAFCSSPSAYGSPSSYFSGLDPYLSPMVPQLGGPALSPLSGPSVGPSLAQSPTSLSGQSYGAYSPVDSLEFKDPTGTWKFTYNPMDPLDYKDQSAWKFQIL
The target in a further test is ETV1 (Homo sapiens, UniProt P50549 1-477). To be noted: protein: recombinant; tags: N-terminal GST; dsDNA, one strand shown. An outline of the steps: as §1
Sequence of ETV1 (P50549 whole entry): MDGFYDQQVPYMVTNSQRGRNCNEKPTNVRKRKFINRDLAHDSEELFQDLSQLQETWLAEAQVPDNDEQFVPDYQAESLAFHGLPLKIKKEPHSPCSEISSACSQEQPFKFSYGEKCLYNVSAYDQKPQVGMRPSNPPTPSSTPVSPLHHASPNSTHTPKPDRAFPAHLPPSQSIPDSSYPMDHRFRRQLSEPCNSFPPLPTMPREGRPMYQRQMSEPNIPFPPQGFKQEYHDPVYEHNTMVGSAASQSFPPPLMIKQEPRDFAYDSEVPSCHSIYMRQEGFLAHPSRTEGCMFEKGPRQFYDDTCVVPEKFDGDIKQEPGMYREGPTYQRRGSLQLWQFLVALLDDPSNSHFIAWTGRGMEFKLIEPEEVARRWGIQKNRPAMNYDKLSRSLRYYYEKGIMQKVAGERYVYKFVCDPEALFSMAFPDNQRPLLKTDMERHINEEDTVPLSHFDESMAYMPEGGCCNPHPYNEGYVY

The text below walks through data of paper PMC7862700, “An all-to-all approach to the identification of sequence-specific readers for epigenetic DNA modifications on cytosine”.

Sequence of ETV5 (P41161 whole entry): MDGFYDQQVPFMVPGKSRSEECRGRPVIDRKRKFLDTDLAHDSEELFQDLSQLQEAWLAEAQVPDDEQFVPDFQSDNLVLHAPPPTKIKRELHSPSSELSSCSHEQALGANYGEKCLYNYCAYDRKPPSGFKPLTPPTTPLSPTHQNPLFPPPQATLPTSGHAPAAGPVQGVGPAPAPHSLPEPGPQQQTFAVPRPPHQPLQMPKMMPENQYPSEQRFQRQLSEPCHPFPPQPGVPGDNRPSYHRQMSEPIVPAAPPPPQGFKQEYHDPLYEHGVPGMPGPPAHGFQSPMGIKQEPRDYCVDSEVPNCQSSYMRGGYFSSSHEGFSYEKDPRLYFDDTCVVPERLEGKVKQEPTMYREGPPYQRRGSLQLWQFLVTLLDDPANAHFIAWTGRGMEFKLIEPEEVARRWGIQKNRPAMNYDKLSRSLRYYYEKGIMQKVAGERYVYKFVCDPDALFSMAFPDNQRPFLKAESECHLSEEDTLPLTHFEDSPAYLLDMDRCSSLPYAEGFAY
Sequence of ELF4 (Q99607 whole entry): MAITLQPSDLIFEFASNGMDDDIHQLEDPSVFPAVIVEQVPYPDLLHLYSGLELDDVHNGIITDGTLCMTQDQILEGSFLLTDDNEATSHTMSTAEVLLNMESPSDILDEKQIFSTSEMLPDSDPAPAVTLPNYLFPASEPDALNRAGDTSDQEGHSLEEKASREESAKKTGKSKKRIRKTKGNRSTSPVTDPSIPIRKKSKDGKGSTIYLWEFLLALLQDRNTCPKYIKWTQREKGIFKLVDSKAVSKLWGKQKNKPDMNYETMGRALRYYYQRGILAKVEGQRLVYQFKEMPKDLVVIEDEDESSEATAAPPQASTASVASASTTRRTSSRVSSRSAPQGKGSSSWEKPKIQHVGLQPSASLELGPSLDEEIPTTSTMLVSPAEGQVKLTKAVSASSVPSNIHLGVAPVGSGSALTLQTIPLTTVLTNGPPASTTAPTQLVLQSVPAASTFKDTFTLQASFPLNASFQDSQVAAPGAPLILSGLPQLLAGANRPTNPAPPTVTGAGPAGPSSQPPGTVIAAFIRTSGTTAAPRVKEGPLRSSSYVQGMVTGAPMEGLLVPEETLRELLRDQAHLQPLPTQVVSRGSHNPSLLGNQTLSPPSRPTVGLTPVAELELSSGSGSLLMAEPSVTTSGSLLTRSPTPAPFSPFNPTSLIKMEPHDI

On to ACATCT, for which the binding signal is 1.29 fold enrichment (6-mer frequency, TF over GST control) in the test with FEV; 1.31 fold enrichment (6-mer frequency, TF over GST control) with ETV5; 1.36 fold enrichment (6-mer frequency, TF over GST control) with HSF1; 1.43 fold enrichment (6-mer frequency, TF over GST control) with SPIC; 1.29 fold enrichment (6-mer frequency, TF over GST control) with ELF4; 1.4 fold enrichment (6-mer frequency, TF over GST control) in the test with ELK4. The binding signal is 1.29 fold enrichment (6-mer frequency, TF over GST control) in the test with ETV2; 1.4 fold enrichment (6-mer frequency, TF over GST control) with ELF3; 1.19 fold enrichment (6-mer frequency, TF over GST control) with CRX; 1.32 fold enrichment (6-mer frequency, TF over GST control) with ETV1.

For ATCATC, the binding signal with FEV was 1.11 fold enrichment (6-mer frequency, TF over GST control); with ETV5, 1.1 fold enrichment (6-mer frequency, TF over GST control); with HSF1, 1.4 fold enrichment (6-mer frequency, TF over GST control); with SPIC, 1.24 fold enrichment (6-mer frequency, TF over GST control); with ELF4, 1.17 fold enrichment (6-mer frequency, TF over GST control); with ELK4 it was 1.31 fold enrichment (6-mer frequency, TF over GST control). Moreover, the binding signal with ETV2 is 1.21 fold enrichment (6-mer frequency, TF over GST control); with ELF3, 1.26 fold enrichment (6-mer frequency, TF over GST control); in the test with CRX, 1.56 fold enrichment (6-mer frequency, TF over GST control); in the test with ETV1, 1.12 fold enrichment (6-mer frequency, TF over GST control).

As for TCGATT, the binding signal with FEV was 1.02 fold enrichment (6-mer frequency, TF over GST control); with ETV5, 1.12 fold enrichment (6-mer frequency, TF over GST control); in the test with HSF1, 1.48 fold enrichment (6-mer frequency, TF over GST control); in the test with SPIC, 1.2 fold enrichment (6-mer frequency, TF over GST control); in the test with ELF4 it was 1.19 fold enrichment (6-mer frequency, TF over GST control); with ELK4, 1.14 fold enrichment (6-mer frequency, TF over GST control). The binding signal in the test with ETV2 is 1.04 fold enrichment (6-mer frequency, TF over GST control); with ELF3, 1.1 fold enrichment (6-mer frequency, TF over GST control); with CRX it was 1.37 fold enrichment (6-mer frequency, TF over GST control); with ETV1, 1.14 fold enrichment (6-mer frequency, TF over GST control).

On to GGCTCC, for which the binding signal with FEV is 1.35 fold enrichment (6-mer frequency, TF over GST control); in the test with ETV5, 1.37 fold enrichment (6-mer frequency, TF over GST control); in the test with HSF1, 1.13 fold enrichment (6-mer frequency, TF over GST control); in the test with SPIC, 1.16 fold enrichment (6-mer frequency, TF over GST control); with ELF4, 1.24 fold enrichment (6-mer frequency, TF over GST control); with ELK4, 1.29 fold enrichment (6-mer frequency, TF over GST control). Further, the binding signal in the test with ETV2 is 1.43 fold enrichment (6-mer frequency, TF over GST control); in the test with ELF3, 1.32 fold enrichment (6-mer frequency, TF over GST control); with CRX, 1.1 fold enrichment (6-mer frequency, TF over GST control); with ETV1, 1.24 fold enrichment (6-mer frequency, TF over GST control).

Consider ACTCTG, for which the binding signal with FEV is 1.27 fold enrichment (6-mer frequency, TF over GST control); in the test with ETV5, 1.27 fold enrichment (6-mer frequency, TF over GST control); in the test with HSF1 it was 1.12 fold enrichment (6-mer frequency, TF over GST control); in the test with SPIC it was 1.51 fold enrichment (6-mer frequency, TF over GST control); in the test with ELF4, 1.24 fold enrichment (6-mer frequency, TF over GST control); with ELK4, 1.23 fold enrichment (6-mer frequency, TF over GST control). Further, the binding signal is 1.23 fold enrichment (6-mer frequency, TF over GST control) in the test with ETV2; 1.15 fold enrichment (6-mer frequency, TF over GST control) with ELF3; 1.12 fold enrichment (6-mer frequency, TF over GST control) with CRX; 1.25 fold enrichment (6-mer frequency, TF over GST control) with ETV1.

For the sequence TCCAAT, the binding signal with FEV was 1.21 fold enrichment (6-mer frequency, TF over GST control); with ETV5, 1.17 fold enrichment (6-mer frequency, TF over GST control); in the test with HSF1, 1.23 fold enrichment (6-mer frequency, TF over GST control); with SPIC, 1.17 fold enrichment (6-mer frequency, TF over GST control); with ELF4, 1.21 fold enrichment (6-mer frequency, TF over GST control); with ELK4, 1.12 fold enrichment (6-mer frequency, TF over GST control). The binding signal in the test with ETV2 was 1.24 fold enrichment (6-mer frequency, TF over GST control); with ELF3 it was 1.11 fold enrichment (6-mer frequency, TF over GST control); with CRX it was 1.27 fold enrichment (6-mer frequency, TF over GST control); with ETV1, 1.17 fold enrichment (6-mer frequency, TF over GST control).

Consider AACCTG, for which the binding signal was 1.2 fold enrichment (6-mer frequency, TF over GST control) with FEV; 1.16 fold enrichment (6-mer frequency, TF over GST control) with ETV5; 1.03 fold enrichment (6-mer frequency, TF over GST control) with HSF1; 1.04 fold enrichment (6-mer frequency, TF over GST control) in the test with SPIC; 1.25 fold enrichment (6-mer frequency, TF over GST control) in the test with ELF4; 1.3 fold enrichment (6-mer frequency, TF over GST control) with ELK4. The binding signal with ETV2 was 1.16 fold enrichment (6-mer frequency, TF over GST control); with ELF3, 1.12 fold enrichment (6-mer frequency, TF over GST control); with CRX, 1.1 fold enrichment (6-mer frequency, TF over GST control); with ETV1, 1.14 fold enrichment (6-mer frequency, TF over GST control).

As to CCGCCT, the binding signal was 1.43 fold enrichment (6-mer frequency, TF over GST control) with FEV; 1.6 fold enrichment (6-mer frequency, TF over GST control) with ETV5; 1.08 fold enrichment (6-mer frequency, TF over GST control) with HSF1; 1.61 fold enrichment (6-mer frequency, TF over GST control) with SPIC; 1.52 fold enrichment (6-mer frequency, TF over GST control) in the test with ELF4; 1.45 fold enrichment (6-mer frequency, TF over GST control) with ELK4. The binding signal with ETV2 is 1.46 fold enrichment (6-mer frequency, TF over GST control); in the test with ELF3, 1.35 fold enrichment (6-mer frequency, TF over GST control); in the test with CRX, 1.25 fold enrichment (6-mer frequency, TF over GST control); with ETV1, 1.47 fold enrichment (6-mer frequency, TF over GST control).
